In the library only some 3% were active in any assay of this set; here they are far more common.
Tau fibril FP: inhibitors of human tau fibril formation | P10636 | K18 P301L tau heparin fibrillization, Alexa594 FP, 6 h | Potency, µM (titrated, usually from 57.7 µM), actives largely listed as inhibitors | 280,000 compounds, 0.39% hits; note: nearly all actives have a fitted effect of over 55% in size
Target sequence (P10636 561-689 P618L limits assumed): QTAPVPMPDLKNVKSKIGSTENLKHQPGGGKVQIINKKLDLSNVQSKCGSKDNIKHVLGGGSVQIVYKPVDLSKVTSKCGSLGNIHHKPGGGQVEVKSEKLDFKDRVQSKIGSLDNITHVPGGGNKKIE
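Steps: dispense K18 P301L tau (15 uM plus 0.24 uM Alexa 594 tracer, final) in pH 7 sodium acetate; add compound; add heparin (20 uM final); incubate 6 hr, 37 C; add ThT (30 uM final); after 1 hr ambient, read FP.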
Tau ThT inhib: tau fibrillization inhibition (ThT binding) | P10636 | recombinant tau K18 P301L, heparin-induced fibrillization, ThT fluorescence | Potency, µM (highest dose often 57.4 µM), most hits filed as inhibitors | 270,000 compounds, 2.1% hits | AID 1460; note: nearly all actives have a fitted effect of over 55% in size
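Fibril formation assay: tau K18 P301L at 15 uM with trace Alexa 594 label, heparin inducer 20 uM, pH 7 sodium acetate buffer, 37 C for 6 hr; endpoint ThT signal.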
KDM4E inh: JMJD2E (human) inhibition; JMJD2E catalytic domain, FDH-coupled NADH fluorescence (FDH is formaldehyde dehydrogenase); Potency, µM (series often up to 57.1 µM), actives largely listed as inhibitors; B2RXH2; 230,000 compounds, 1.6% hits; active = well fitted inhibition curve with a large enough effect, not every such curve was filed as active; inconclusive = small, poorly fitted or top-dose-only effect, or another doubt; inactive = no such curve, though single readings can be large or run the other way; note: nearly all actives have a fitted effect of over 50% in size
Target sequence (B2RXH2 1-337 limits assumed): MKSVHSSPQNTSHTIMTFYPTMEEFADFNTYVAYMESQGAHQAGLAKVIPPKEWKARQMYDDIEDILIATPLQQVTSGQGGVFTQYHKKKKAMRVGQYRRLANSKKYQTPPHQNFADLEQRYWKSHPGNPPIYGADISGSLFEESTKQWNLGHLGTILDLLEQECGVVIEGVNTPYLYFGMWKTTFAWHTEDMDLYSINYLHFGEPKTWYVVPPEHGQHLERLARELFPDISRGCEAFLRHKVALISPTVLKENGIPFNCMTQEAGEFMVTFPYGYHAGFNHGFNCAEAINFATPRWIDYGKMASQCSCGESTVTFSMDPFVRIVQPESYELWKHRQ
Tau fluor counter: counter-screen for tau fibril formation inhibitors; tau K18 P301L (four-repeat tau fragment) Alexa594 fluorescence, heparin fibrillization; Potency, µM (top dose mostly 57.7 µM); 280,000 compounds, 0.93% hits; AID 1463; note: nearly all actives have a fitted effect of over 55% in size
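Human K18 P301L tau (15 uM unlabeled plus 0.24 uM Alexa 594-labeled, final) in 100 mM sodium acetate pH 7 was mixed with compound and 20 uM heparin and incubated 6 hr at 37 C.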
Coupling enz: counter-screen for Giardia aldolase inhibitors: coupling enzyme system. coupling enzyme system counterscreen, AmpLite Red fluorescence. activity change, negative = inhibition, % at 58.2 µM, hits read low. 290,000 compounds, 0.67% hits. AID 2472; in the data active = activity change below about -30%
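Compounds tested against the coupling enzymes alone at 57.5 uM final; readout was AmpLite Red fluorescence (525/598 nm) after 20 min at RT.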
Each line names hits and unclear results; the compound was inactive in the other large screens; [ ] = another dose, or the depositor's remark. Unless noted, calls come from the whole dose curve; as a rule, active = well fitted curve in the direction sought with a large enough effect; inconclusive = small, poorly fitted or top-dose-only effect, or another doubt; inactive = no such curve, though single readings can be large; an effect the other way counts as inactive or inconclusive.

COc1ccc(CCNC(=O)c2nc(SCc3ccccc3F)ncc2Cl)cc1OC	none (no result: KDM4E inh, Coupling enz)
COc1ccc(C(=O)Nc2nc3ccc(S(=O)(=O)N4CCCC4)cc3s2)cc1	none (no result: KDM4E inh, Coupling enz)
O=C(Nc1ncc([N+](=O)[O-])s1)c1cccs1	none (no result: Tau fibril FP, Tau ThT inhib, KDM4E inh, Tau fluor counter)
CCOC(=O)c1ccc(CN(Cc2ccc(C)cc2)S(=O)(=O)c2ccc(NC(C)=O)cc2)cc1	Tau fibril FP 11µM, Tau fluor counter inconclusive (no result: KDM4E inh, Coupling enz)
Cc1ccc(S(=O)(=O)Nc2nc(C)c(NC(=O)Nc3ccc(Cl)cc3Cl)s2)cc1	Tau ThT inhib 22µM, Tau fluor counter 14µM[quencher]
Cc1cccc(C)c1-n1c(C)cc(/C=N\Nc2ccc([N+](=O)[O-])cn2)c1C	Tau fibril FP inconclusive, Tau ThT inhib 5.01µM, Tau fluor counter inconclusive
Cc1ccc(Nc2nc(C(N)=O)c(NC(=O)c3ccccc3Br)s2)cc1	Tau ThT inhib inconclusive, Tau fluor counter inconclusive (no result: KDM4E inh, Coupling enz)
COc1ccc2[nH]cc(/C=C/C(=O)c3ccccc3)c2c1	Tau ThT inhib inconclusive, Tau fluor counter 8.9µM[quencher]
CN1CCc2nc(SCC(=O)Nc3ccc(OC(F)(F)F)cc3)c(C#N)c(-c3cccs3)c2C1	Coupling enz -51.4
CCCNC(=O)c1ccc(-n2c(-c3ccccc3)cc3c2CCCCC3)cc1	Tau fibril FP inconclusive, Tau fluor counter inconclusive (no result: KDM4E inh, Coupling enz)
CN1C(=O)C(CC(=O)O)S/C1=N\N=C\c1ccc(O)cc1O (stereo unspecified)	KDM4E inh 25µM
COc1cc(/C=C2/C(C)=C(C#N)c3nc(N)c(C#N)c(C)c32)ccc1OCC(=O)O	Tau fibril FP inconclusive, Tau ThT inhib 14µM, KDM4E inh inconclusive, Tau fluor counter inconclusive
Cc1ccc(C)c(Cn2c3ccccc3c3cnn(CC(=O)NC4CCC(C)CC4)c(=O)c32)c1 (stereo unspecified)	none (no result: KDM4E inh, Coupling enz)
COc1ccc(-c2cn3nc(N4CCCC(C(=O)Nc5cccc(Cl)c5C)C4)sc3n2)cc1 (stereo unspecified)	Tau ThT inhib inconclusive (no result: KDM4E inh, Coupling enz)
Cc1cc2c(n1-c1ccc(C(=O)NCCc3ccccc3)cc1)CCC(C)C2 (stereo unspecified)	Tau fibril FP inconclusive, Tau ThT inhib inconclusive (no result: KDM4E inh, Coupling enz)
N/N=C(\Cc1cscn1)c1ccc(O)cc1O	Tau ThT inhib inconclusive
CCCOCc1cc(CN2CCN(c3cccc(Cl)c3)CC2)c(O)c2ncccc12	Tau fibril FP inconclusive, Tau ThT inhib inconclusive (no result: KDM4E inh, Coupling enz)
O=C(/N=C1\NC(=O)C(F)(C(F)(F)F)S1)NC1CCCCC1 (stereo unspecified)	Tau fibril FP inconclusive, Tau ThT inhib 25µM
O=C(Nc1cccc(-c2csc(Nc3ccc(Cl)cc3)n2)c1)c1cccc(C(F)(F)F)c1	Tau ThT inhib 13µM, Tau fluor counter 7.9µM[quencher]
COC(=O)C1=C(C)Nc2sc(C(N)=O)c(N)c2C1c1ccncc1 (stereo unspecified)	none
COc1ccc(C(=O)Nc2ccc(OCC(F)(F)C(F)F)c(C(F)(F)F)c2)cc1OC	Tau fibril FP 22µM, KDM4E inh inconclusive, Tau fluor counter inconclusive
CCOC(=O)c1c(C)[nH]c2cc(Br)c(O)cc12	Tau ThT inhib inconclusive
Cc1nnc(N/N=C/c2ccco2)n1N	Tau fibril FP inconclusive, Tau ThT inhib inconclusive, KDM4E inh 28µM, Coupling enz -42
Clc1ccc(/C=N/c2c(-c3ccco3)nc3ccccn23)cc1	Tau fibril FP inconclusive, Tau ThT inhib 25µM, KDM4E inh inconclusive, Tau fluor counter 25µM[quencher]
COC(=O)[C@@H](NC(=O)O[C@@H]1C(=O)c2cc(OC)ccc2O[C@H]1c1ccc(OC)c(Br)c1)C(C)C	KDM4E inh inconclusive
S=C(NCCN(C1CCCCC1)C1CCCC1)Nc1cccc(Cl)c1	none (no result: Tau fibril FP, Tau ThT inhib, KDM4E inh, Tau fluor counter)
Cc1ccc2c(c1)C(=C(C#N)C#N)C(=O)N2CCN1CCOCC1	Tau fibril FP inconclusive, KDM4E inh inconclusive, Coupling enz -36 (no result: Tau ThT inhib)
O=[N+]([O-])c1cc([N+](=O)[O-])c2cccnc2c1Oc1ccccc1O	Tau ThT inhib inconclusive, KDM4E inh 22µM
O=C1C=C[C@@H](O)[C@H]2[C@@H]3C(=O)N(Cc4ccccc4)C(=O)[C@@H]3CC[C@H]12	none (no result: KDM4E inh)
Cc1ccc(C)c(NC(=O)CCc2c(C)nn(-c3ccc(N4CCCC4)nn3)c2C)c1	none (no result: KDM4E inh, Coupling enz)
O=C(O)c1cccc(NC2=C(n3nnc4ccccc43)C(=O)c3ccccc3C2=O)c1	Coupling enz -32 (no result: Tau ThT inhib)
COc1ccc(NC(=O)Cn2c(SCc3cccc(Cl)c3)nc3ccncc32)c(OC)c1OC	Tau ThT inhib inconclusive, Tau fluor counter 14µM[quencher] (no result: KDM4E inh, Coupling enz)
CCn1nc(C)c2c(-c3ccccc3)cc(=O)n(C(C)C(=O)NCCc3ccccc3)c21 (stereo unspecified)	none (no result: KDM4E inh, Coupling enz)
Cc1cccc(N/N=C/c2ccc(C)s2)c1	none (no result: Tau fibril FP, Tau ThT inhib, KDM4E inh, Tau fluor counter)
C=CCCC(=O)Nc1nc(C)c(-c2csc(Nc3ccccc3OC)n2)s1	Tau fibril FP inconclusive, Tau ThT inhib 7.1µM, KDM4E inh inconclusive, Tau fluor counter 13µM[quencher]
O=C(NN1C(=O)CSC1=S)C(=O)NN1C(=O)CSC1=S	Tau ThT inhib inconclusive, KDM4E inh 8.91µM
O=C(NCCc1c[nH]c2ccccc12)C1CCC(Cn2c(=S)[nH]c3ccccc3c2=O)CC1 (stereo unspecified)	Tau ThT inhib inconclusive, Tau fluor counter 4µM[quencher]
COC(=O)C1=C(C(=O)OC)[C@@H]2N(C)c3ccccc3[C@@]23C[C@@H](C(=O)OC)N(S(=O)(=O)c2ccc(C)cc2)C3=N1	none
Cc1c(Cl)cccc1N1C(=O)C(N2C(=O)c3cccc([N+](=O)[O-])c3C2=O)C1c1cccs1 (stereo unspecified)	Coupling enz -42
CCOc1ccc(C2Nc3ccc4ccccc4c3-c3c2c(=O)oc2ccccc32)cc1 (stereo unspecified)	Tau fibril FP inconclusive, KDM4E inh inconclusive, Tau fluor counter inconclusive
O=C(CNC(=O)c1ccncc1)N/N=C/c1ccc(O)cc1O	KDM4E inh 20µM
CN(C)c1ccc(C(O)P(=O)(OCc2ccccc2)c2ccc(N(C)C)cc2)cc1 (stereo unspecified)	none
COc1ccc(C(=O)Oc2cc(-c3ccc(OC)c(OC)c3)cc(=O)c3c(C)oc(C)c23)cc1	Tau ThT inhib inconclusive (no result: KDM4E inh, Coupling enz)

Screening data deposited in PubChem BioAssay by National Center for Advancing Translational Sciences (NCATS).
